Measurements taken from PubChem BioAssay (Tox21).
Inconclusive results are not listed. Activity calls are given as the source filed them. Calls follow the shape of the dose curve; as a rule, active = well fitted curve in the direction sought with a large enough effect in the repeat runs; inconclusive = weak or mixed curves; inactive = no such curve, though single readings can be large; an effect the other way counts as inactive or inconclusive.

Key:
[1] = A CellTox Green Cytotoxicity Assay to monitor cytotoxicity in HEK293 cells - 40 hour (AID 1224871); also: nearly all actives have a fitted effect of over 45% in size
Summary of the method: (§1)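 Nonlytic real-time cytotoxicity: HEK293 + CellTox Green reagent plated, 5 h preincubation, pintool compound addition (23 nL in DMSO), 37 C for 40 h, fluorescence measured at successive time points.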

[2] = qHTS RealTime-Glo MT Cell Viability Assay in HEK293 cells - 16 hour (AID 1224872); also: top concentration of the series differs between compounds; nearly all actives have a fitted effect of over 50% in size
Summary of the method: (§2)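 Assay medium contained NanoLuc luciferase plus cell-permeant prosubstrate, added with HEK293 cells at 600 cells/well. After 5 h at 37 C/5% CO2 compounds were added; plates stayed at 37 C for 40 h with serial luminescence reads.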

[3] = qHTS RealTime-Glo MT Cell Viability Assay in HepG2 cells - 8 hour (AID 1224873); also: nearly all actives have a fitted effect of over 55% in size
Summary of the method: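 HepG2 cells (600/well) mixed with RealTime-Glo MT reagent, settled 5 h at 37 C/5% CO2 before compound addition. Nonlytic NanoLuc luminescence from viable-cell prosubstrate reduction read repeatedly during 40 h treatment at 37 C.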

[4] = qHTS RealTime-Glo MT Cell Viability Assay in HEK293 cells - 40 hour (AID 1224874); details: RealTime-Glo luminescence; max response: active compounds read low; also: nearly all actives have a fitted effect of over 50% in size
Summary of the method: (§3)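 Cells were seeded together with NanoLuc luciferase and a prosubstrate that viable cells reduce to a luciferase substrate. After a 5 h incubation at 37 C/5% CO2, compounds were added and luminescence was measured repeatedly during 40 h of treatment.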

[5] = A CellTox Green Cytotoxicity Assay to monitor cytotoxicity in HEK293 cells - 24 hour (AID 1224875); also: series mostly up to about 77 µM; nearly all actives have a fitted effect of over 45% in size
Summary of the method: as §1

[6] = A CellTox Green Cytotoxicity Assay to monitor cytotoxicity in HepG2 cells - 16 hour (AID 1224876); also: nearly all actives have a fitted effect of over 45% in size
Summary of the method: (§4)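 Read-out is fluorescence of a cyanine dye excluded from live cells that stains DNA of dead HepG2 cells, with signal proportional to cytotoxicity. Plates were read at 0, 8, 16, 24, 32 and 40 h after compound addition.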

[7] = A CellTox Green Cytotoxicity Assay to monitor cytotoxicity in HepG2 cells - 40 hour (AID 1224879); also: nearly all actives have a fitted effect of over 40% in size
Summary of the method: as §4

[8] = A CellTox Green Cytotoxicity Assay to monitor cytotoxicity in HEK293 cells - 32 hour (AID 1224881); also: nearly all actives have a fitted effect of over 40% in size
Summary of the method: as §1

[9] = A CellTox Green Cytotoxicity Assay to monitor cytotoxicity in HepG2 cells - 0 hour (AID 1224882); also: nearly all actives have a fitted effect of over 35% in size
Summary of the method: as §4

[10] = A CellTox Green Cytotoxicity Assay to monitor cytotoxicity in HepG2 cells - 32 hour (AID 1224883); also: nearly all actives have a fitted effect of over 50% in size
Summary of the method: as §4

[11] = A CellTox Green Cytotoxicity Assay to monitor cytotoxicity in HEK293 cells - 8 hour (AID 1224884); also: nearly all actives have a fitted effect of over 35% in size
Summary of the method: as §1

[12] = qHTS RealTime-Glo MT Cell Viability Assay in HepG2 cells - 16 hour (AID 1224885); also: nearly all actives have a fitted effect of over 50% in size
Summary of the method: (§5)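 qHTS, HepG2, 600 cells/well, RealTime-Glo (NanoLuc + prosubstrate) added with cells; 5 h preincubation; DMSO compound addition; 37 C; luminescence at 0/8/16/24/32/40 h.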

[13] = qHTS RealTime-Glo MT Cell Viability Assay in HEK293 cells - 24 hour (AID 1224886)
Summary of the method: as §2

[14] = qHTS RealTime-Glo MT Cell Viability Assay in HEK293 cells - 8 hour (AID 1224887)
Summary of the method: as §3

[15] = A CellTox Green Cytotoxicity Assay to monitor cytotoxicity in HEK293 cells - 16 hour (AID 1224888); also: nearly all actives have a fitted effect of over 35% in size
Summary of the method: as §1

[16] = qHTS RealTime-Glo MT Cell Viability Assay in HepG2 cells - 0 hour (AID 1224889); also: nearly all actives have a fitted effect of over 50% in size
Summary of the method: as §5

[17] = A CellTox Green Cytotoxicity Assay to monitor cytotoxicity in HepG2 cells - 8 hour (AID 1224890); also: nearly all actives have a fitted effect of over 45% in size
Summary of the method: as §4

[18] = A CellTox Green Cytotoxicity Assay to monitor cytotoxicity in HepG2 cells - 24 hour (AID 1224878); also: nearly all actives have a fitted effect of over 45% in size
Summary of the method: as §4

[19] = qHTS RealTime-Glo MT Cell Viability Assay in HEK293 cells - 0 hour (AID 1224880)
Summary of the method: as §3

[20] = qHTS RealTime-Glo MT Cell Viability Assay in HepG2 cells - 32 hour (AID 1224877); also: nearly all actives have a fitted effect of over 55% in size
Summary of the method: as §5
% is scaled to controls: 0 for no effect and ±100 for the full control effect.

C[Si](C)O[Si](C)(C)O[Si](C)(C)O[Si](C)C
inactive: Potency [1] | Potency [2] | Potency [3] | max response [4] 7.78% | Potency [5] | Potency [6] | Potency [7] | Potency [8] | Potency [9] | Potency [10] | Potency [11] | Potency [12] | Potency [13] | Potency [14] | Potency [15] | Potency [16] | Potency [17]

CCCCCCCCCC(=O)OCC
inactive: Potency [1] | Potency [2] | Potency [3] | max response [4] -6.56% | Potency [5] | Potency [6] | Potency [18] | Potency [7] | Potency [19] | Potency [8] | Potency [9] | Potency [10] | Potency [13] | Potency [14] | Potency [15] | Potency [16] | Potency [17]

O=C(O)Cc1cc(I)c(Oc2ccc(O)c(I)c2)c(I)c1
inactive: Potency [1] | Potency [2] | Potency [3] | max response [4] 4.51% | Potency [5] | Potency [6] | Potency [20] | Potency [18] | Potency [7] | Potency [8] | Potency [9] | Potency [10] | Potency [11] | Potency [12] | Potency [13] | Potency [15] | Potency [17]

Cc1occc1S
inactive: Potency [1] | Potency [2] | Potency [3] | max response [4] 3.01% | Potency [5] | Potency [6] | Potency [20] | Potency [18] | Potency [7] | Potency [8] | Potency [9] | Potency [10] | Potency [12] | Potency [13] | Potency [14] | Potency [15] | Potency [16] | Potency [17]

O=C(O)COC(=O)Cc1ccccc1Nc1c(Cl)cccc1Cl
inactive: Potency [1] | Potency [2] | Potency [3] | max response [4] 5.48% | Potency [5] | Potency [6] | Potency [20] | Potency [18] | Potency [7] | Potency [8] | Potency [9] | Potency [10] | Potency [11] | Potency [12] | Potency [13] | Potency [14] | Potency [15] | Potency [16] | Potency [17]

N[C@H]1C(O)O[C@H](CO)[C@H](O)[C@@H]1O (stereo partly specified)
inactive: Potency [1] | Potency [2] | Potency [3] | max response [4] 9.12% | Potency [5] | Potency [6] | Potency [20] | Potency [7] | Potency [19] | Potency [8] | Potency [9] | Potency [10] | Potency [11] | Potency [13] | Potency [14] | Potency [15] | Potency [16] | Potency [17]

c1ccc(CNCc2ccccc2)cc1
inactive: Potency [1] | Potency [2] | Potency [3] | max response [4] -7.12% | Potency [5] | Potency [6] | Potency [18] | Potency [7] | Potency [19] | Potency [8] | Potency [9] | Potency [10] | Potency [11] | Potency [12] | Potency [13] | Potency [15] | Potency [16] | Potency [17]

O=C1Nc2cc(Cl)ccc2Oc2ccccc21
inactive: Potency [1] | Potency [2] | Potency [3] | max response [4] 5.17% | Potency [5] | Potency [6] | Potency [20] | Potency [18] | Potency [7] | Potency [8] | Potency [9] | Potency [10] | Potency [11] | Potency [12] | Potency [13] | Potency [15] | Potency [16] | Potency [17]

CC(C)NCC(O)c1cc(O)cc(O)c1 (stereo unspecified)
inactive: Potency [1] | Potency [2] | Potency [3] | max response [4] 1.47% | Potency [5] | Potency [6] | Potency [20] | Potency [7] | Potency [19] | Potency [8] | Potency [9] | Potency [10] | Potency [11] | Potency [12] | Potency [13] | Potency [14] | Potency [15] | Potency [16] | Potency [17]

CC(=O)c1ccc2c(c1)[C@H](NC(=O)c1ccc(F)cc1)[C@@H](O)C(C)(C)O2
inactive: Potency [1] | Potency [2] | Potency [3] | max response [4] -0.992% | Potency [5] | Potency [6] | Potency [20] | Potency [7] | Potency [19] | Potency [8] | Potency [9] | Potency [10] | Potency [11] | Potency [13] | Potency [14] | Potency [15] | Potency [16]

O=C(/C=C/c1ccc(O)c(O)c1)O[C@@H]1C[C@](O)(C(=O)O)C[C@@H](O)[C@H]1O
inactive: Potency [1] | Potency [2] | Potency [3] | max response [4] -3.27% | Potency [5] | Potency [6] | Potency [20] | Potency [18] | Potency [7] | Potency [8] | Potency [9] | Potency [10] | Potency [12] | Potency [13] | Potency [14] | Potency [15] | Potency [16] | Potency [17]

CN1CCC(OC(c2ccccc2)c2ccccc2)CC1
inactive: Potency [1] | Potency [2] | Potency [3] | max response [4] -5.84% | Potency [5] | Potency [6] | Potency [7] | Potency [19] | Potency [8] | Potency [9] | Potency [10] | Potency [11] | Potency [12] | Potency [13] | Potency [14] | Potency [15] | Potency [16] | Potency [17]

CN1CCN(C2=Nc3ccccc3Sc3ccc(Cl)cc32)CC1
inactive: Potency [1] | Potency [2] | Potency [3] | max response [4] -9.09% | Potency [5] | Potency [6] | Potency [20] | Potency [7] | Potency [19] | Potency [8] | Potency [9] | Potency [10] | Potency [12] | Potency [13] | Potency [14] | Potency [15] | Potency [16] | Potency [17]

Oc1ccc2c(c1)OCO2
inactive: Potency [1] | Potency [2] | Potency [3] | max response [4] -2.1% | Potency [5] | Potency [6] | Potency [18] | Potency [7] | Potency [19] | Potency [8] | Potency [9] | Potency [10] | Potency [11] | Potency [12] | Potency [13] | Potency [14] | Potency [15] | Potency [16] | Potency [17]
